These results are taken from the OligoGym collection.
Further: reference of the scale not given here.

One assay deals with RDH8. The assay is described as follows: pooled miR-30 sensor sort-seq; sequence = guide strand. Conditions: shRNA.
For ATGAAGAGTCTGTTCATCCTTT, the sensor-assay potency score (higher = more potent) was 0.345.
The same measure, in the same setting: under TTGAAGGCCAAGGTTGAGGAGG stands -0.704; under TTGACGAGACGGACAGCTCCGA, -0.0536.
Still for that read-out and setting: for TTGGTGTCAAAGACATTCTGCA the value was 0.0313; for TACAGCTGAGACACTGGGCCAC, 0.00741; for TCAAACTCGGTGACCACGGGGC, -0.118.
On the same count and under the same terms, for TTCTGCATGGCAGCAAGGCTGA the value was -1.12; for TTGAGCGTGGTCAGCGGCGAGT, -1.34; for ATCACTGCACACGTCCAGCTGG, -0.715.
ATCGTTGAAGATGACACCCTGC returned a sensor-assay potency score (higher = more potent) of 0.0457.
TAGCGGATGTTGGTCTGTCGGC gave a sensor-assay potency score (higher = more potent) of -1.33.

The next assay addresses RECQL4. The description is as above. Conditions: shRNA.
For the sequence TTGGTTGTGACTGTGGCACCAC, the sensor-assay potency score (higher = more potent) turned out to be 0.278.
As for TTCTGCTTCATGTTGAGCCGTA, the sensor-assay potency score (higher = more potent) worked out at 0.124.
On the same count and under the same terms, for TTGTGGTGAAGGAACCAGTGGC the value was 0.104; for TTCAGGAAACAAGACTCCTTGG, -0.807; for TAGAGTGGCAGCACGGTGGGGT, 0.669.
The sequence AACAGCATCTGTGTCTTCCTCA yielded a sensor-assay potency score (higher = more potent) of 0.181.
For the sequence TTATTCTGCATTTTGGAGCCTC, the sensor-assay potency score (higher = more potent) worked out at 0.116.
The sequence TTGAAAACGTTTGCCTTGCAGC returned a sensor-assay potency score (higher = more potent) of -0.47.
Regarding TAGCACAGCAAAGTCTCGATGG, the sensor-assay potency score (higher = more potent) was -0.495.
On the same count and under the same terms, under TTTCTTCCGCCACTTCTGCTTC stands -1.04.
The same measure, in the same setting: under TTCTGCAGGACAGATTCCCGTT stands -0.459.
On the same count and under the same terms, for TATTTTCTCCAGAAGCGTCGGT the value was 0.184.

The target in the next assay is RELA. The description is as above. Conditions: shRNA.
Sequence TATCTGTGCTCCTCTCGCCTGG yielded a sensor-assay potency score (higher = more potent) of -1.
The same measure, in the same setting: for TTTCCTACAAGCTCGTGGGGGT the value was -0.0432; for TTCTATAGGAACTTGGAAGGGG, 0.628; for TTGAGCTCGGCAGTGTTGGGGG, 0.294.
For TTTCTGCACCTTGTCACACAGT, the sensor-assay potency score (higher = more potent) is -0.991.
Still for that read-out and setting: under TCAATGATCTCCACATAGGGGC stands -0.148; under TTGTCGGTGCACATCAGCTTGC, -0.891.
Take TTGGGGACAGAAGCTGAGCTGC: the sensor-assay potency score (higher = more potent) is -1.1.
For TTACGTTTCTCCTCAATCCGGT, the sensor-assay potency score (higher = more potent) turned out to be 0.444.
Sequence TTTACGTTTCTCCTCAATCCGG registered a sensor-assay potency score (higher = more potent) of -0.69.
TTCATCATCAAACTGCAGCTGC: the sensor-assay potency score (higher = more potent) was determined as 0.151.
On to TAGCCATTGATCTTGATGGTGG, for which the sensor-assay potency score (higher = more potent) was -0.637.

In another assay the target is REPS2. The assay is described as above. To be noted: shRNA.
As for TTCTGTGATCTGGTGCAGCGTC, the sensor-assay potency score (higher = more potent) was -0.566.
Still for that read-out and setting: under TCGTTCTTGATGAACCTCCTTG stands -0.785.
In the case of TTCTTTGACATCATAAAGCGAG, the sensor-assay potency score (higher = more potent) is -0.889.
Same read-out and setting: under TTTGACACAGTCAAACATCTAT stands -0.0627.
Same read-out and setting: under TGTTCTTCTGTTATCCTCCAGG stands -0.549.
